Laboratory results: PubChem BioAssay (EPA / NIEHS)
Activity calls are given as the source filed them. Rule for the calls: active = hit-call score of the fitted dose curve at least 0.9, where 1 is the maximum; inactive = score below 0.9.

Key:
[1] = read-out: Interleukin-1 alpha (IL1a), IL1A (gene 3552); test: BSK_KF3CT_IL1a: BioMAP Diversity Plus: KF3CT Assay for Interleukin-1 alpha (IL1a) Biomarker Activity (AID 2283070); conditions: primary human keratinocytes with fibroblasts; actives raise or lower the signal
How it was run: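 Readout is IL-1a level by ELISA, compared bidirectionally with DMSO as baseline. Cells: human keratinocytes co-cultured with foreskin fibroblasts, harvested 24 h post-dose.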

[2] = read-out: TIMP metallopeptidase inhibitor 2 (TIMP2), TIMP2 (gene 7077); test: BSK_KF3CT_TIMP2: BioMAP Diversity Plus: KF3CT Assay for TIMP metallopeptidase inhibitor 2 (TIMP2) Biomarker Activity (AID 2283071); conditions: primary human keratinocytes with fibroblasts; actives raise or lower the signal
How it was run: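 Measurements come from ELISA detection of TIMP-2 at 24 hours in a dosed human keratinocyte and foreskin fibroblast co-culture. DMSO serves as negative control and baseline.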

[3] = read-out: Transforming growth factor beta 1 (TGFb1), TGFB1 (gene 7040); test: BSK_KF3CT_TGFb1: BioMAP Diversity Plus: KF3CT Assay for Transforming growth factor beta 1 (TGFb1) Biomarker Activity (AID 2283072); conditions: primary human keratinocytes with fibroblasts; actives raise or lower the signal
How it was run: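 TGF-b1 ELISA on a 24 h dosed co-culture of human keratinocytes and foreskin fibroblasts; cytotoxicity tracked in parallel cultures by SRB staining.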

[4] = read-out: Matrix Metallopeptidase 9 (MMP9), MMP9 (gene 4318); test: BSK_KF3CT_MMP9: BioMAP Diversity Plus: KF3CT Assay for Matrix Metallopeptidase 9 (MMP9) Biomarker Activity (AID 2283074); conditions: primary human keratinocytes with fibroblasts; actives raise or lower the signal;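 for AC50: MMP9 protein level quantified by ELISA in the co-culture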
How it was run: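 Values come from bidirectional fitting relative to DMSO of MMP-9 levels, which were measured by ELISA. Measurements were taken 24 h after chemical dosing of a keratinocyte and foreskin fibroblast co-culture.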

[5] = read-out: CD40, CD40 (gene 958); test: BSK_LPS_CD40: BioMAP Diversity Plus: LPS Assay for CD40 Biomarker Activity (AID 2283076); conditions: primary human HUVEC with PBMC; actives raise or lower the signal
How it was run: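 Cells were dosed, incubated 24 h, then assayed for CD40 by ELISA. Gain or loss of signal was analysed relative to DMSO controls. The culture paired human umbilical vein endothelium with peripheral blood mononuclear cells.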

[6] = read-out: E-selectin (Homo sapiens) (UniProt P16581); test: BSK_LPS_Eselectin: BioMAP Diversity Plus: LPS Assay for Eselectin Biomarker Activity (AID 2283077); conditions: primary human HUVEC with PBMC; actives raise or lower the signal
How it was run: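 Primary human vascular co-culture (endothelium plus PBMC) was dosed with chemical, then E-selectin quantified by ELISA at 24 h. Endpoint values derive from bidirectional curve fitting relative to DMSO.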

[7] = read-out: Interleukin-8 (IL8), CXCL8 (gene 3576); test: BSK_LPS_IL8: BioMAP Diversity Plus: LPS Assay for Interleukin-8 (IL8) Biomarker Activity (AID 2283078); conditions: primary human HUVEC with PBMC; actives raise or lower the signal
How it was run: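 Readout is IL-8 by ELISA, taken 24 h after compounds were added to LPS-stimulated endothelial/PBMC co-cultures. Both increases and decreases relative to DMSO control were scored through bidirectional fitting.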

[8] = BSK_LPS_SRB: Viability Assessment in the BioMAP Diversity Plus: LPS Assay (AID 2283079); conditions: primary human HUVEC with PBMC;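 note: total protein by sulforhodamine B absorbance as a cytotoxicity measure; measured one day after compound addition; fitted in both directions against DMSO so loss or gain of signal counts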
How it was run: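 Readout is SRB absorbance at 560 nm (0.1% stain, TCA-fixed parallel cultures) as a total-protein cytotoxicity measure. Cells: primary human umbilical vein endothelium plus peripheral blood mononuclear cells, 24 h after chemical exposure; DMSO served as baseline.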

[9] = read-out: Interleukin-1 alpha (IL1a), IL1A (gene 3552); test: BSK_LPS_IL1a: BioMAP Diversity Plus: LPS Assay for Interleukin-1 alpha (IL1a) Biomarker Activity (AID 2283080); conditions: primary human HUVEC with PBMC; actives raise or lower the signal
How it was run: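 ELISA read-out of IL-1 alpha from a human primary vascular co-culture (endothelium plus PBMC) under LPS, sampled 24 hours post-dosing. Activity was fitted in both directions relative to DMSO controls.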

[10] = read-out: Monocyte Chemoattractant Protein-1 (MCP1), CCL2 (gene 6347); test: BSK_LPS_MCP1: BioMAP Diversity Plus: LPS Assay for Monocyte Chemoattractant Protein-1 (MCP1) Biomarker Activity (AID 2283081); conditions: primary human HUVEC with PBMC; actives raise or lower the signal;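 for AC50: secreted MCP-1 protein quantified by ELISA in culture supernatant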
How it was run: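 Human endothelial–PBMC co-cultures were dosed with chemical, then LPS-driven MCP-1 levels were quantified by ELISA at 24 h. Activity in either direction was fitted versus DMSO negative control.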

[11] = BSK_LPS_PGE2: BioMAP Diversity Plus: LPS Assay for Prostaglandin E2 (PGE2) Biomarker Activity (AID 2283082); conditions: primary human HUVEC with PBMC; actives raise or lower the signal;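 for AC50: secreted prostaglandin E2 measured by ELISA in LPS-stimulated co-culture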
How it was run: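 Primary human endothelial cells and blood mononuclear cells, co-cultured with LPS, receive test chemical; PGE2 ELISA follows at 24 h, with SRB-stained parallel cultures flagging cytotoxicity.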

[12] = read-out: Macrophage colony-stimulating factor (MCSF), CSF1 (gene 1435); test: BSK_LPS_MCSF: BioMAP Diversity Plus: LPS Assay for Macrophage colony-stimulating factor (MCSF) Biomarker Activity (AID 2283083); conditions: primary human HUVEC with PBMC; actives raise or lower the signal
How it was run: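 ELISA readout of M-CSF after 24 h compound exposure in a human endothelial/PBMC co-culture. Activity, in either direction, is fitted relative to DMSO vehicle.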

[13] = read-out: Tissue Factor, F3 (gene 2152); test: BSK_LPS_TissueFactor: BioMAP Diversity Plus: LPS Assay for Tissue Factor Biomarker Activity (AID 2283084); conditions: primary human HUVEC with PBMC; actives raise or lower the signal
How it was run: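 ELISA signal for cell-surface Tissue Factor (CD142) was read 24 h after compound dosing of an LPS-stimulated human endothelial–PBMC primary co-culture. Gain or loss of signal was scored relative to DMSO.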

[14] = read-out: Tumor necrosis factor (Homo sapiens) (UniProt P01375); test: BSK_LPS_TNFa: BioMAP Diversity Plus: LPS Assay for Tumour Necrosis Factor alpha (TNFa) Biomarker Activity (AID 2283085); conditions: primary human HUVEC with PBMC; actives raise or lower the signal;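 for AC50: TNFa protein level quantified by ELISA in the co-culture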
How it was run: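 ELISA-based TNFa endpoint in a human endothelial–PBMC co-culture sampled 24 h post-exposure. Curves were fitted in both directions using DMSO as baseline of activity.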

[15] = read-out: Vascular cell adhesion molecule 1 (VCAM1), VCAM1 (gene 7412); test: BSK_LPS_VCAM1: BioMAP Diversity Plus: LPS Assay for Vascular cell adhesion molecule 1 (VCAM1) Biomarker Activity (AID 2283086); conditions: primary human HUVEC with PBMC; actives raise or lower the signal
How it was run: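 Measured by ELISA: VCAM-1 in LPS-activated HUVEC/PBMC co-cultures 24 h after treatment. Values reflect bidirectional fitting with DMSO as baseline.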

[16] = read-out: CD38, CD38 (gene 952); test: BSK_SAg_CD38: BioMAP Diversity Plus: SAg Assay for CD38 Biomarker Activity (AID 2283087); conditions: primary human HUVEC with PBMC; actives raise or lower the signal
How it was run: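 Measures CD38 on a human endothelial/PBMC co-culture driven by SEB and TSST-1, 24 h after compound exposure, using ELISA with fluorescence detection; DMSO defines baseline for bidirectional curve fitting.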

[17] = read-out: CD40, CD40 (gene 958); test: BSK_SAg_CD40: BioMAP Diversity Plus: SAg Assay for CD40 Biomarker Activity (AID 2283088); conditions: primary human HUVEC with PBMC; actives raise or lower the signal
How it was run: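 Compounds were dosed onto a human primary endothelial–PBMC co-culture, and after 24 h CD40 was quantified by ELISA using a fluorescence signal. Activity in either direction was fitted relative to DMSO.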

[18] = read-out: CD69, CD69 (gene 969); test: BSK_SAg_CD69: BioMAP Diversity Plus: SAg Assay for CD69 Biomarker Activity (AID 2283089); conditions: primary human HUVEC with PBMC; actives raise or lower the signal;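 for AC50: cell surface CD69 protein quantified by ELISA with fluorescence detection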
How it was run: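 Endothelial/PBMC co-culture; chemical added; 24 h incubation; CD69 ELISA with fluorescence detection; bidirectional fit vs DMSO.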

[19] = read-out: C-C motif chemokine 2 (Homo sapiens) (UniProt P13500); test: BSK_KF3CT_MCP1: BioMAP Diversity Plus: KF3CT Assay for Monocyte Chemoattractant Protein 1 (MCP1/CCL2) Biomarker Activity (AID 2283073); conditions: primary human keratinocytes with fibroblasts; actives raise or lower the signal
How it was run: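 ELISA readout of MCP-1 after 24 h chemical dosing of a human skin primary co-culture of keratinocytes and foreskin fibroblasts. Activity was fitted in both directions against DMSO.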

[20] = read-out: urokinase plasminogen activator (uPA), PLAU (gene 5328); test: BSK_KF3CT_uPA: BioMAP Diversity Plus: KF3CT Assay for urokinase plasminogen activator (uPA) Biomarker Activity (AID 2283075); conditions: primary human keratinocytes with fibroblasts; actives raise or lower the signal
How it was run: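 Values derive from bidirectional fitting against DMSO controls. Keratinocyte/foreskin fibroblast co-cultures received chemical; 24 h later uPA was detected by ELISA, with SRB total-protein staining in parallel wells for overt cytotoxicity.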

Tumor necrosis factor (Homo sapiens), sequence (P01375 whole entry, looked up): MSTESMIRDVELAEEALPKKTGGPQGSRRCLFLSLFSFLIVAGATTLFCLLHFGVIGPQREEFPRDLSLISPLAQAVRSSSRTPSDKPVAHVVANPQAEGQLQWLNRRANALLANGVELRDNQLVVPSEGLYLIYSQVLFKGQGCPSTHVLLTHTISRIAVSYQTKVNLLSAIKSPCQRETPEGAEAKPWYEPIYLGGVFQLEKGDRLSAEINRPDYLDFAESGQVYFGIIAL
E-selectin (Homo sapiens), sequence (P16581 whole entry, looked up): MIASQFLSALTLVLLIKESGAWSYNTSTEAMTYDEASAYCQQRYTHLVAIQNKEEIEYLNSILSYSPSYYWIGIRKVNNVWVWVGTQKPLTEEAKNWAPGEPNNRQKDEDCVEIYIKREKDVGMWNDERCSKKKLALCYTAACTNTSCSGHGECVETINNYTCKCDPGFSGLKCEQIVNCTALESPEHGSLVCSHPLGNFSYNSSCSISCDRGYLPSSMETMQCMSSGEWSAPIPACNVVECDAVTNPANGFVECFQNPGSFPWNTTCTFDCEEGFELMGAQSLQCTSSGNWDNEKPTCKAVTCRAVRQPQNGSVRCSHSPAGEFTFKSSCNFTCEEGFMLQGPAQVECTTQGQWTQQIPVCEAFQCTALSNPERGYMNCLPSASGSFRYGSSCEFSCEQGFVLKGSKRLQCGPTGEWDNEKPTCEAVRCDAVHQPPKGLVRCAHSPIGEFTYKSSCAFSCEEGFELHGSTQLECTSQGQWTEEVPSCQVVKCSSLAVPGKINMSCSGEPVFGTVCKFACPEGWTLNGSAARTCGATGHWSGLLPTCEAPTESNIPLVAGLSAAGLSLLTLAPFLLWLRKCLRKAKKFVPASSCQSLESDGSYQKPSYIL

CCCCCCCCCC[N+](C)(C)CCCCCCCCCC
AC50 [1]: 6.82 µM (active) | AC50 [2]: 4.71 µM (active) | AC50 [3]: 3.03 µM (active) | AC50 [4]: 4.56 µM (active) | AC50 [5]: 4.27 µM (active) | AC50 [6]: 4.41 µM (active) | AC50 [7]: 5.86 µM (active) | AC50 [8]: 5.32 µM (active) | AC50 [9]: 3.75 µM (active) | AC50 [10]: 4.16 µM (active) | AC50 [11]: 3.88 µM (active) | AC50 [12]: 3.79 µM (active) | AC50 [13]: 4.31 µM (active) | AC50 [14]: 3.79 µM (active) | AC50 [15]: 7.43 µM (active) | AC50 [16]: 2.38 µM (active) | AC50 [17]: 4.45 µM (active) | AC50 [18]: 4.61 µM (active)

CC(C)(c1ccccc1)c1ccc(O)cc1
AC50 [1]: 31.2 µM (active) | AC50 [2]: 34.3 µM (active) | AC50 [3]: 34.5 µM (active) | AC50 [19]: 34.8 µM (active) | AC50 [4]: 31.4 µM (active) | AC50 [6]: 36.7 µM (active) | AC50 [8]: 33.1 µM (active) | AC50 [9]: 36.3 µM (active) | AC50 [10]: 35.2 µM (active) | AC50 [11]: 12.4 µM (active) | AC50 [12]: 33.6 µM (active) | AC50 [13]: 32.2 µM (active) | AC50 [14]: 31.5 µM (active) | AC50 [15]: 33.4 µM (active) | AC50 [16]: 31.2 µM (active) | AC50 [17]: 31.1 µM (active) | AC50 [18]: 37.9 µM (active)

C=CC(N)=O
outcome [1]: inactive | outcome [2]: inactive | outcome [3]: inactive | outcome [19]: inactive | outcome [4]: inactive | outcome [6]: inactive | outcome [7]: inactive | outcome [8]: inactive | outcome [9]: inactive | outcome [10]: inactive | outcome [11]: inactive | outcome [12]: inactive | outcome [13]: inactive | outcome [14]: inactive | outcome [15]: inactive | outcome [16]: inactive | outcome [17]: inactive | outcome [18]: inactive

O=C(NC(=O)c1c(F)cccc1F)Nc1cc(Cl)c(OC(F)(F)C(F)F)c(Cl)c1
outcome [1]: inactive | outcome [2]: inactive | outcome [3]: inactive | outcome [4]: inactive | outcome [20]: inactive | outcome [5]: inactive | outcome [6]: inactive | outcome [8]: inactive | outcome [9]: inactive | outcome [10]: inactive | outcome [11]: inactive | outcome [12]: inactive | outcome [13]: inactive | AC50 [14]: 0.401 µM (active) | outcome [15]: inactive | outcome [16]: inactive | outcome [17]: inactive | outcome [18]: inactive

Cc1ccccc1O
outcome [1]: inactive | outcome [2]: inactive | outcome [3]: inactive | outcome [4]: inactive | outcome [5]: inactive | outcome [6]: inactive | outcome [8]: inactive | outcome [9]: inactive | outcome [10]: inactive | AC50 [11]: 3.97 µM (active) | outcome [12]: inactive | outcome [13]: inactive | outcome [14]: inactive | outcome [15]: inactive | outcome [16]: inactive | outcome [17]: inactive | outcome [18]: inactive
